Screening results (PubChem BioAssay)
Shiga inhibitor – A qHTS for Small Molecule Inhibitors of Shiga Toxin. Vero cells, Shiga toxin protein synthesis inhibition reporter. inhibition, % at 38.7 µM. 290,000 tested, 9.2% active. AID 2315, 2010; in the data active means inhibition mostly above about 28%, no sharp cut-off; inactive means mostly below about 43%; further: 0% is about no effect
SARS PLpro yeast-1 – qHTS of Yeast-based Assay for SARS-CoV PLP | Potency, µM (top dose mostly 32.9 µM), without a hit: top-dose activity, positive = growth rescue, hits mostly activators | AID 485353, 2010 | 330,000 tested, 0.19% active | S. cerevisiae expressing SARS-CoV PLpro, growth rescue; calls by dose curve; further: potency means the concentration at half of the fitted maximal effect; 0% is about no effect; nearly all actives have a fitted effect of over 55% in size
CHX counter – Cycloheximide Counterscreen for Small Molecule Inhibitors of Shiga Toxin; max response, %; cell reporter, cycloheximide protein synthesis inhibition counterscreen; AID 2314, 2010; 300,000 tested, 12% active; in the data active means max response mostly above about 13%, no sharp cut-off; inactive means mostly below about 14%; further: read at 38.3 µM for the half of the compounds with a filed dose; 0% is about no effect
AmpC inh no detg – qHTS Inhibitors of AmpC Beta-Lactamase (assay without detergent) | Potency, µM (highest dose often 57.1 µM), inactives show top-dose activity change, negative = inhibition, hits mostly inhibitors | P00811 | AmpC nitrocefin hydrolysis, absorbance 480 nm, 0.0001% Triton | 330,000 tested, 0.52% active;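 further: potency means the concentration at half of the fitted maximal effect; plate controls were no compound for no effect and no enzyme for full effect; nearly all actives have a fitted effect of over 20% in size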
Target sequence (P00811 whole entry, looked up): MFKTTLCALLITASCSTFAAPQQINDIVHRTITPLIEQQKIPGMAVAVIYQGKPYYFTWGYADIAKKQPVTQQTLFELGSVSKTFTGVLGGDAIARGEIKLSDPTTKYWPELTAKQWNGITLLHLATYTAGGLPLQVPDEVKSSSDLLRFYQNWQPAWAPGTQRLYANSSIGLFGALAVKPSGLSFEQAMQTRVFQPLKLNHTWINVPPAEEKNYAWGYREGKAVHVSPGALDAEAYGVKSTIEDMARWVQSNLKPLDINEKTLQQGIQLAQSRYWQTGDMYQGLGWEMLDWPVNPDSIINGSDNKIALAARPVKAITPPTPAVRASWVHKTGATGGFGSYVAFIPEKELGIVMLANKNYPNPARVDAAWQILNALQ
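AmpC (5.3 nM in the dispensed reagent) in 20 mM phosphate pH 7.0 with 0.01% (detergent screen) or 0.0001% Triton X-100 was preincubated with compounds for 15 min at room temperature. Nitrocefin was then added from an 800 uM solution, and hydrolysis was followed at 480 nm.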
AMA1-RON2 inh – qHTS for Inhibitors of AMA1-RON; Towards Development of Antimalarial Drug Lead: Primary Screen; Plasmodium falciparum AMA1 (3D7) - RON2 peptide interaction; AlphaScreen AMA1-biotinylated RON2 peptide binding; Potency, µM (highest dose often 58.2 µM), for the others: at the top dose activity change, negative = inhibition, actives largely listed as inhibitors; 360,000 tested, 0.2% active; AID 720542, 2013;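 further: potency means the concentration at half of the fitted maximal effect; 0% = vehicle wells and -100% = peptide control; nearly all actives have a fitted effect of over 45% in size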
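AMA1 (3D7) with his tag at 25 nM final met compounds first, then biotinylated RON2 peptide at 25 nM; detection used donor plus acceptor beads, 10 µg/mL apiece, read by AlphaScreen after 30 min at room temperature.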
AmpC inh detg – qHTS Inhibitors of AmpC Beta-Lactamase (assay with detergent). AID 485294, 2010. 370,000 tested, 0.041% active. Potency, µM (series often up to 114 µM), for inactives: at the top dose activity change, negative = inhibition, most hits filed as inhibitors. AmpC hydrolysis of nitrocefin, absorbance 480 nm, 0.01% Triton. P00811;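 further: potency means the concentration at half of the fitted maximal effect; 0% = no-compound wells and -100% = no-enzyme wells; nearly all actives have a fitted effect of over 25% in size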
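20 mM phosphate pH 7.0 + 0.01% (detergent screen) or 0.0001% Triton X-100; 5.3 nM AmpC reagent; cpd preinc 15 min RT; nitrocefin (800 uM stock) to start; A480 q20 s × 4 min; Activity was normalised to no-enzyme and no-compound control wells.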
SARS PLpro yeast-2 – qHTS of Yeast-based Assay for SARS-CoV PLP: Hit Validation. shares compounds with SARS PLpro yeast-1. yeast expressing SARS-CoV PLpro, growth phenotype rescue. calls only. 1,000 tested, 19% active. AID 652038, 2013; call rule not given here
Numbers without * were called inactive; i = inactive; ? = inconclusive; nt = not tested or not shown; + = active, no number; [ ] = another dose, or the depositor's remark. This excerpt belongs to a sample that is enriched for hits. Unless noted, the call rests on the fitted dose curve; in most records, active means well fitted curve in the direction sought with a large enough effect; inconclusive means small, poorly fitted or top-dose-only effect, or another doubt; inactive means no such curve, though single readings can be large; an effect the other way counts as inactive or inconclusive.

SMILES | Shiga inhibitor | SARS PLpro yeast-1 | CHX counter | AmpC inh no detg | AMA1-RON2 inh | AmpC inh detg | SARS PLpro yeast-2
NC(=O)c1cccn1-c1ncc(C(F)(F)F)cc1Cl | -2 | 1% | 1 | -18% | 6% | -12% | nt
COc1ccccc1C(=O)Nc1cccc2c1CCCC2 | 9 | ? | 8 | -11% | -2% | -1% | i
COC(=O)[C@@]12C[C@@H](CC(=O)NCc3cccc4ccccc34)C(=O)N(Cc3ccccc3)C1=CCC(C)(C)C2 | nt | nt | nt | nt | -15% | nt | nt
O=C(NCc1ccccc1)c1ccc(CSc2ccccc2)o1 | 14 | -1% | 8 | -22% | -17% | -12% | nt
Cc1cc(-c2nnc(CCC(=O)N(CC3CC3)CC3CCCO3)o2)no1 (stereo not given) | 4 | -1% | 1 | -14% | 9% | 6% | nt
FC(F)c1nnc2c(Cl)cc(C(F)(F)F)cn12 | 26 | 0% | 11 | -11%[2.29 µM] | 0% | -3% | nt
CCOC(=O)NC(=O)/C(C#N)=N/Nc1ccc(F)cc1 | 12 | -2% | 4 | -9% | -2% | 5% | nt
Cc1cccc(NC(=O)CSc2nnc(Cn3cnc4ccccc43)o2)c1 | 16 | 18µM* | -4 | -16% | -10% | 1% | i
O=C(Nc1cccc(C(=O)OCc2cc(=O)n3c4c(sc3n2)CCCC4)c1)c1ccccc1 | nt | nt | nt | nt | nt | 14% | nt
Cc1sc2nc(CN(C(=O)NC3CCCCC3)C3CCCC3)[nH]c(=O)c2c1C | -9 | 3.5µM* | 5 | -26% | 40% | 6% | ?
CCN(Cc1ccccc1)S(=O)(=O)c1ccc(C(=O)N2CCN(c3nc4ccccc4s3)CC2)cc1 | -7 | 2.8µM* | 0 | -13% | 18% | -3% | i
Fc1ccccc1OCCCCCN1CCCC1 | -9 | 2.5µM* | 9 | 12% | 2%[2.32 µM] | -8% | i
CC(C)(C)c1ccccc1OCCCCN1CCCC1 | -16 | 3% | -6 | 2% | 4% | -14% | nt
Cc1cccc(NC(=O)Nc2ccc3c(c2)N(C)C(=O)CS3)n1 | 17 | -3% | 11 | -6% | 4% | -9% | nt
O=c1oc(-c2cccs2)nc2ccc(Cl)cc12 | 32 | -3% | 7 | -29% | -3% | -2% | nt
O=C(COC(=O)c1ccc(S(=O)(=O)N2CCCCCC2)cc1)NCc1ccc(F)cc1 | nt | ? | nt | -13% | 1% | -6% | +
O=C(Nc1ccc2nc(-c3ccccn3)c(-c3ccccn3)nc2c1)N1CCOCC1 | -6 | 12% | -2 | -14% | 7% | -9% | nt
Cc1ccccc1NS(=O)(=O)c1ccc(C(=O)NCC(c2ccco2)N(C)C)cc1 (stereo not given) | nt | -2% | nt | -16% | 5% | ? | nt
CCOCCCNC(=O)C(c1ccc(OC)cc1)N(Cc1ccc2c(c1)OCO2)C(=O)c1ccccn1 (stereo not given) | -9 | 0% | 10 | 106% | -3% | -7% | nt
Cc1cnc(NC(=O)CCCc2nc3ccccc3s2)s1 | 14 | -5% | 4 | -8% | -3% | 7% | nt
Cc1ccc2nc(-c3ccc(NC(=O)COc4ccccc4C(C)(C)C)cc3)sc2c1 | nt | nt | nt | nt | nt | 18% | nt
Cc1cc2cc(CNC(=O)C3CCCC3)ccc2n1C | 8 | -2% | -3 | -27% | -4% | 2% | nt
COc1cc(OC)cc(C(=O)N[C@H](C(=O)OCC(=O)Nc2cccc(F)c2)C(C)C)c1 | -6 | 3.5µM* | -2 | 25% | 1% | 2% | i
CCSc1nnc(N(CCC(=O)O)CCC(=O)O)s1 | 28 | ? | -4 | -10% | -29% | ? | i
COc1ccc(NC2CCCN(C(=O)CCN3Cc4ccccc4C3=O)C2)cc1 (stereo not given) | 9 | -3% | 14 | 4% | -4% | -1% | nt
SMILES | Shiga inhibitor | SARS PLpro yeast-1 | CHX counter | AmpC inh no detg | AMA1-RON2 inh | AmpC inh detg | SARS PLpro yeast-2
CN(C)S(=O)(=O)c1cccc(NC(=O)c2cc(-c3cccs3)nc3ccccc23)c1 | -7 | 12% | -2 | -28% | 4% | ? | nt
COc1cc(-c2nnc(SCc3cc(=O)oc4cc(O)c(O)cc34)o2)cc(OC)c1OC | -19 | 6.3µM* | -1 | ? | ? | -4% | i
CN(C)S(=O)(=O)c1ccc(/C(O)=C2/C(=O)C(=O)N(Cc3cccnc3)C2c2ccncc2)cc1 (stereo not given) | -2 | 10µM* | 1 | -18% | 40% | 4% | i
COc1cccc(NC(=O)c2sc3nc(N4CCOCC4)c4c(c3c2N)CC(C)(C)OC4)c1 | nt | nt | nt | nt | nt | 1% | nt
COc1cccc(C(NC(C)=O)c2ccc3cccnc3c2O)c1 (stereo not given) | -6 | 3.2µM* | 0 | -17% | -81% | -9% | i
C[C@H]1COC(=O)O1 | 16 | nt | -4 | nt | nt | nt | nt
CCC(C)n1c(O)c(/C=N/NC(=O)c2ccncc2)c(=O)[nH]c1=S (stereo not given) | 10 | 11µM* | -5 | -33% | 14% | -12% | i
CN(C)S(=O)(=O)Nc1cccc(-c2cn3c(n2)SCC3)c1 | 2 | 8% | -3 | -26% | 1% | ? | nt
CCCCCC(=O)Nc1ccc(Cc2ccncc2)cc1 | 23 | 13µM* | 11 | -12% | 10% | 1% | i
CCOC(=O)C(CC)/C(C)=N\NC(=O)c1ccccc1O (stereo not given) | 33* | 6.3µM* | 18* | -13% | -22% | -8% | i
CCCCN(c1ccccc1)S(=O)(=O)c1ccc2c(c1)CCN2C(=O)CCC(=O)O | 14 | -2% | -1 | -27% | 8% | 3% | nt
CC(C)(C)c1csc(NC(=O)c2c(F)c(F)c(F)c(F)c2F)n1 | -13 | -16% | -3 | -36% | -5% | 0% | nt
CNC[C@H]1Oc2c(NS(=O)(=O)c3ccccc3)cccc2C(=O)N([C@H](C)CO)C[C@@H]1C | nt | 10µM* | nt | -15% | 6% | nt | i
CC(C)(C)c1cc(C(=O)N/N=C/c2ccccc2O)n(-c2ccccc2)n1 | -13 | 14µM* | -6 | -31% | 67% | 1% | i
OC1(c2cccc(C(F)(F)F)c2)CCN(Cc2nnnn2CCc2ccccc2)CC1 | -5 | ? | 1 | 181% | 5% | -5% | i
CC(=O)Nc1cccc(-c2nnc(-c3ccccc3)o2)c1 | 106* | ? | 45* | -12% | 6% | ? | ?
